Test [1] is described as follows: BSK_LPS_PGE2: BioMAP Diversity Plus: LPS Assay for Prostaglandin E2 (PGE2) Biomarker Activity (AID 2283082). The settings on record: primary human HUVEC with PBMC; actives raise or lower the signal. The essentials: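 Endpoint derived from bidirectional curve fitting versus DMSO of ELISA-measured PGE2 in LPS-stimulated human primary vascular co-culture (HUVEC with PBMC) harvested at 24 h.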

Read-out in test [2]: Macrophage colony-stimulating factor (MCSF), CSF1 (gene 1435)
Put plainly: BSK_LPS_MCSF: BioMAP Diversity Plus: LPS Assay for Macrophage colony-stimulating factor (MCSF) Biomarker Activity (AID 2283083). The conditions noted are these: primary human HUVEC with PBMC; actives raise or lower the signal. The essentials:
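HUVEC–PBMC co-culture, M-CSF measured by ELISA 24 h after chemical dosing. Fitted in both directions relative to DMSO as negative control; overt cytotoxicity assessed by SRB total-protein staining in parallel cultures.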

Read-out in test [3]: Tissue Factor, F3 (gene 2152)
Put plainly: BSK_LPS_TissueFactor: BioMAP Diversity Plus: LPS Assay for Tissue Factor Biomarker Activity (AID 2283084). The conditions noted are these: primary human HUVEC with PBMC; actives raise or lower the signal. The method, boiled down:
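Human umbilical vein endothelial cells co-cultured with PBMC were dosed with compound. Cell-surface CD142 was measured by ELISA 24 h later. Activity was fitted bidirectionally against DMSO, with SRB total-protein staining in parallel cultures for cytotoxicity.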

Read-out in test [4]: Tumor necrosis factor (Homo sapiens) (UniProt P01375)
Put plainly: BSK_LPS_TNFa: BioMAP Diversity Plus: LPS Assay for Tumour Necrosis Factor alpha (TNFa) Biomarker Activity (AID 2283085). The conditions noted are these: primary human HUVEC with PBMC; actives raise or lower the signal. The method, boiled down: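 Primary human vascular co-culture of HUVEC and PBMC; TNFa ELISA 24 h after treatment, analysed as increase or decrease relative to DMSO control.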

Read-out in test [5]: Vascular cell adhesion molecule 1 (VCAM1), VCAM1 (gene 7412)
Put plainly: BSK_LPS_VCAM1: BioMAP Diversity Plus: LPS Assay for Vascular cell adhesion molecule 1 (VCAM1) Biomarker Activity (AID 2283086). The conditions noted are these: primary human HUVEC with PBMC; actives raise or lower the signal. The essentials:
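Primary human vascular co-culture (umbilical vein endothelium plus PBMC) stimulated with LPS received chemical; 24 h later VCAM-1 was read by ELISA. Overt cytotoxicity was assessed by sulforhodamine B staining of parallel cultures at the same time point.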

Read-out in a further test: CD40, CD40 (gene 958)
Put plainly: BSK_SAg_CD40: BioMAP Diversity Plus: SAg Assay for CD40 Biomarker Activity (AID 2283088). The conditions noted are these: primary human HUVEC with PBMC; actives raise or lower the signal. The method, boiled down: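 HUVEC plus PBMC co-culture, superantigen-activated, with CD40 read by ELISA 24 h after dosing. Curves fitted in both directions against DMSO. Overt cytotoxicity checked by parallel SRB total-protein staining.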

Read-out in a further test: CD69, CD69 (gene 969)
Put plainly: BSK_SAg_CD69: BioMAP Diversity Plus: SAg Assay for CD69 Biomarker Activity (AID 2283089).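 On AC50: cell surface CD69 protein quantified by ELISA with fluorescence detection.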 The conditions noted are these: primary human HUVEC with PBMC; actives raise or lower the signal. The essentials:
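Values derive from bidirectional fitting relative to DMSO vehicle. Cells: umbilical vein endothelium plus peripheral blood mononuclear cells, treated 24 h before fluorescent ELISA for CD69.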

Read-out in test [6]: Monocyte Chemoattractant Protein-1 (MCP1), CCL2 (gene 6347)
Put plainly: BSK_SAg_MCP1: BioMAP Diversity Plus: SAg Assay for Monocyte Chemoattractant Protein-1 (MCP1) Biomarker Activity (AID 2283090). The settings on record: primary human HUVEC with PBMC; actives raise or lower the signal. The method, boiled down: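 MCP-1 levels in the endothelial–PBMC SAg co-culture were quantified by ELISA at 24 h post-dosing; both increases and decreases versus DMSO scored. Cytotoxicity monitored by SRB total protein in parallel cultures.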

Read-out in test [7]: E-selectin (Homo sapiens) (UniProt P16581)
Put plainly: BSK_SAg_Eselectin: BioMAP Diversity Plus: SAg Assay for Eselectin Biomarker Activity (AID 2283091). The settings on record: primary human HUVEC with PBMC; actives raise or lower the signal. The essentials:
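Human umbilical vein endothelial cells co-cultured with peripheral blood mononuclear cells, SAg system. E-selectin is measured by ELISA 24 h after dosing and fitted bidirectionally against DMSO. Cytotoxicity is checked by SRB staining of parallel cultures.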

Read-out in test [8]: Monokine induced gamma interferon (MIG), CXCL9 (gene 4283)
Put plainly: BSK_SAg_MIG: BioMAP Diversity Plus: SAg Assay for Monokine induced gamma interferon (MIG) Biomarker Activity (AID 2283092). The settings on record: primary human HUVEC with PBMC; actives raise or lower the signal. The method, boiled down: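 Values reflect bidirectional fitting of ELISA-measured MIG against DMSO vehicle, taken 24 h after dosing of a co-culture of human umbilical vein endothelial cells and peripheral blood mononuclear cells.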

Test [9] can be described thus: BSK_SAg_PBMCCytotoxicity: PBMC Cytotoxicity Assessment in the BioMAP Diversity Plus: SAg Assay (AID 2283093).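 Further: PBMC viability measured as Alamar Blue reduction fluorescence at 546/580 nm; fitted both ways against DMSO so a hit may be loss or gain of signal.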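 On AC50: PBMC superantigen activated with SEB plus TSST-1 one hour after compound addition.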 The settings on record: primary human HUVEC with PBMC. The method, boiled down:
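Compound added to 75,000 PBMC/well for 1 h; SEB and TSST-1 then added at 20 ng/mL final each; 90 h incubation; Alamar Blue 6 h; read 546/580 nm ex/em. Activity fitted bidirectionally relative to DMSO baseline.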

Read-out in test [10]: Interleukin-8 (IL8), CXCL8 (gene 3576)
Put plainly: BSK_SAg_IL8: BioMAP Diversity Plus: SAg Assay for Interleukin-8 (IL8) Biomarker Activity (AID 2283094). The conditions noted are these: primary human HUVEC with PBMC; actives raise or lower the signal. The essentials: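 In this co-culture of human umbilical vein endothelium with peripheral blood mononuclear cells, IL-8 is assayed by ELISA at 24 h. DMSO serves as baseline for bidirectional curve fitting.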

Test [11] in a line: BSK_SAg_Proliferation: Cell Proliferation Assessment in the BioMAP Diversity Plus: SAg Assay (AID 2283095).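 Further: relative cell number as total protein by SRB absorbance in sub-confluent culture.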 The conditions noted are these: primary human HUVEC with PBMC. The method, boiled down: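 Readout is SRB-stained protein (560 nm) in a primary human HUVEC and PBMC co-culture; sub-confluent cultures are read at 96 h. Activity is fitted bidirectionally using DMSO as baseline.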

The nature of test [12]: BSK_SAg_SRB: Viability Assessment in the BioMAP Diversity Plus: SAg Assay (AID 2283096).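 Further: cells read one day after compound addition; hits may be either gain or loss of signal compared with DMSO.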 The conditions noted are these: primary human HUVEC with PBMC. The method, boiled down: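 Total protein by sulforhodamine B staining, 24 h after dosing, in HUVEC–PBMC co-culture; DMSO-referenced bidirectional fitting.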
Read-out in a further test: CD38, CD38 (gene 952)
Put plainly: BSK_SAg_CD38: BioMAP Diversity Plus: SAg Assay for CD38 Biomarker Activity (AID 2283087). The settings on record: primary human HUVEC with PBMC; actives raise or lower the signal. The essentials:
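Fluorescence ELISA of cell-surface CD38 served as the read-out, with either increase or decrease fitted against DMSO controls. Cells were a human umbilical vein endothelium plus PBMC co-culture under SEB/TSST-1 stimulation, measured 24 h after dosing.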

Test [13] has as its target human CYP1A1, CYP1A1 (gene 1543) (UniProt P04798). Put plainly: NVS_ADME_hCYP1A1: NovaScreen (NVS) CYP450-related Enzyme Activity (ADME) Assay for human CYP1A1 (AID 2283100; active means hit-call score of the fitted dose curve at least 0.9, where 1 is the maximum). The method, boiled down:
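Recombinant CYP1A1 with a fluorogenic substrate, cell-free, read 1 h after dosing; acetonitrile as negative control. Single-concentration screen at 10 uM in duplicate, then concentration-response up to 20 uM for chemicals meeting ~30% inhibition threshold.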

Test [14] deals with human CYP2B6, CYP2B6 (gene 1555) (UniProt P20813). Put plainly: NVS_ADME_hCYP2B6: NovaScreen (NVS) CYP450-related Enzyme Activity (ADME) Assay for human CYP2B6 (AID 2283101; active means hit-call score of the fitted dose curve at least 0.9, where 1 is the maximum). The essentials: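 Compounds were first screened in duplicate at 10 uM against recombinant enzyme, with the fluorescent product measured after 1 hour. Active compounds were retested over a concentration series. Loss of fluorescence versus acetonitrile control was scored as reduced enzyme activity.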

The target in test [15] is human CYP2D6, CYP2D6 (gene 1565) (UniProt P10635). Put plainly: NVS_ADME_hCYP2D6: NovaScreen (NVS) CYP450-related Enzyme Activity (ADME) Assay for human CYP2D6 (AID 2283107; active means hit-call score of the fitted dose curve at least 0.9, where 1 is the maximum). The essentials: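 Cell-free assay using recombinant human CYP2D6 expressed in insect cells, with a fluorogenic substrate read after 1 h. Primary screen in duplicate at 10 uM; actives followed up in concentration series. Loss of signal fitted relative to acetonitrile.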

Structures are written as SMILES. Records with an inconclusive call do not appear. Active and inactive are the calls of the source. How the source made its calls, unless noted: active means hit-call score of the fitted dose curve at least 0.9, where 1 is the maximum; inactive means score below 0.9.

For orientation: AC50 means the concentration giving half of the maximal activity seen.

Sequence of Tumor necrosis factor (Homo sapiens) (P01375 whole entry, looked up): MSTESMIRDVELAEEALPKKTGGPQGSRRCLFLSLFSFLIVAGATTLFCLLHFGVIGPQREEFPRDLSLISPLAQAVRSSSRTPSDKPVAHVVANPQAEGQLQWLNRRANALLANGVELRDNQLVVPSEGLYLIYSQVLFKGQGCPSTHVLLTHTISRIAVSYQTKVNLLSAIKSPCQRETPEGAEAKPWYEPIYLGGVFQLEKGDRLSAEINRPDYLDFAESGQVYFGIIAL
Sequence of E-selectin (Homo sapiens) (P16581 whole entry, looked up): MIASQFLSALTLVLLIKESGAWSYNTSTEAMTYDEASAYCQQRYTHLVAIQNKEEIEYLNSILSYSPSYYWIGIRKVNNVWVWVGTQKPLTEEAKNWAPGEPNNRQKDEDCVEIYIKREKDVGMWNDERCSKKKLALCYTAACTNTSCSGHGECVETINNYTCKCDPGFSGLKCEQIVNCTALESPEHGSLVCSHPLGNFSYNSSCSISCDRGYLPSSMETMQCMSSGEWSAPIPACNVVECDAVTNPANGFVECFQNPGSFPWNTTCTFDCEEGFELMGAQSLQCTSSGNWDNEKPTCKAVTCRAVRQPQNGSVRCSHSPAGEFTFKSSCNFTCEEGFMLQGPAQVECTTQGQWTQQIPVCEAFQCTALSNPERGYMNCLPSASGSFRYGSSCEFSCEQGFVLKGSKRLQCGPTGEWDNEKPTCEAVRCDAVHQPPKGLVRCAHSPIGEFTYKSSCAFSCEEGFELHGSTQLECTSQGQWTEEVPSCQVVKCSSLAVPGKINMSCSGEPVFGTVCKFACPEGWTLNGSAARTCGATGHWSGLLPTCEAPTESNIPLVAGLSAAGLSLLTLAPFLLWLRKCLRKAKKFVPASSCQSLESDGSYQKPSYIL
Sequence of human CYP2B6, CYP2B6 (gene 1555) (P20813 whole entry, looked up): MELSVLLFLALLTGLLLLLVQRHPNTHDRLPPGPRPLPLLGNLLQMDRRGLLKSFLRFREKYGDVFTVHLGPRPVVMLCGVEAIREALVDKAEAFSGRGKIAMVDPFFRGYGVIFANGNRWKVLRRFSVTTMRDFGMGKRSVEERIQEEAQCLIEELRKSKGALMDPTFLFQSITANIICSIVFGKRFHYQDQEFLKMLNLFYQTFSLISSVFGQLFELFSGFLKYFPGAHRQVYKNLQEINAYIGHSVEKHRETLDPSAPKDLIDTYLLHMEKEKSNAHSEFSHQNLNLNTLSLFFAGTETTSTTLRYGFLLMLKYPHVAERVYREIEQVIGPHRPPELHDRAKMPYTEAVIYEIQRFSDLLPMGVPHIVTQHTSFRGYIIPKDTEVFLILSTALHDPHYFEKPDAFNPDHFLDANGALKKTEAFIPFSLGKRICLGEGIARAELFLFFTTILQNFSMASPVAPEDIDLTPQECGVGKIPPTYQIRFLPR
Sequence of human CYP1A1, CYP1A1 (gene 1543) (P04798 whole entry, looked up): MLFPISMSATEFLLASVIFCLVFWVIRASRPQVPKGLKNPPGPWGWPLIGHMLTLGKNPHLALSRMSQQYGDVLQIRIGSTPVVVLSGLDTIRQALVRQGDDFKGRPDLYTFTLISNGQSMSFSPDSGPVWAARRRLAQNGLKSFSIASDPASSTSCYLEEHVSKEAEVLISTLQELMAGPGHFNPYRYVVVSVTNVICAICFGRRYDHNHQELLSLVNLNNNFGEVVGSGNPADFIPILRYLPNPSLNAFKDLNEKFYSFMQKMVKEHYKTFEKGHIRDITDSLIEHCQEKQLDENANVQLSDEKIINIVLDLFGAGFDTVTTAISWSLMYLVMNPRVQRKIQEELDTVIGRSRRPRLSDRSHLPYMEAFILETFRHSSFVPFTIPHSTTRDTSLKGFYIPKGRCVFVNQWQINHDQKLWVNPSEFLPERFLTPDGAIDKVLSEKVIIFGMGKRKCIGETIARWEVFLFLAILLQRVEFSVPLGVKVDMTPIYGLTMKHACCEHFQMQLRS
Sequence of human CYP2D6, CYP2D6 (gene 1565) (P10635 whole entry, looked up): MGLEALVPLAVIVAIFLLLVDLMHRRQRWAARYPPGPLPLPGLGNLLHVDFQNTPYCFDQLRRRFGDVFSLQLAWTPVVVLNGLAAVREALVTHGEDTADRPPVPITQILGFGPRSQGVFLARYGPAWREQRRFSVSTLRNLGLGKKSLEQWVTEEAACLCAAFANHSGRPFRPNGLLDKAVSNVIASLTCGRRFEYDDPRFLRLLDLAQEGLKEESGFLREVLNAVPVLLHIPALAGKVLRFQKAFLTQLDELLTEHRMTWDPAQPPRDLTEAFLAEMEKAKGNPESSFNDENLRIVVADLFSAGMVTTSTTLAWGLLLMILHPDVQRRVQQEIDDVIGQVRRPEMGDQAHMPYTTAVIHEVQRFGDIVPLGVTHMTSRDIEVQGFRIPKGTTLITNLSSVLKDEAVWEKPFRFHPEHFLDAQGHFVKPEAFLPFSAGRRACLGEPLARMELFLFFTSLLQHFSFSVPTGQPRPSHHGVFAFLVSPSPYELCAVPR

`Cc1cccc2ccccc12`: the outcome in [1] was “inactive”; in [2], “inactive”; in test [3], “inactive”; in [4] it was “inactive”; in test [5] it was “inactive”; in the test with CD40, CD40 (gene 958), “inactive”. Besides, the outcome in the test with CD69, CD69 (gene 969) is “inactive”; in test [6], “inactive”; in [7] it was “inactive”; in test [8], “inactive”; in test [9], “inactive”; in [10], “inactive”. The result in [11] and in [12] was inactive.
Take `CC(O)CC(C)(C)O` (stereo unspecified): the outcome was “inactive” in [1]; “inactive” in [2]; “inactive” in [3]; “inactive” in test [4]; “inactive” in test [5]; “inactive” with CD40, CD40 (gene 958). Besides, the outcome with CD69, CD69 (gene 969) is “inactive”; in [6], “inactive”; in test [7], “inactive”; in test [8] it was “inactive”; in test [9], “inactive”; in test [10], “inactive”. In test [11], the result was inactive.
On to `O=c1[nH]sc2ccccc12`, for which the AC50 in [1] was 3.94 µM (active); in test [2], 12 µM (active); in test [3] it was 17.7 µM (active); in [4] it was 9.18 µM (active); in [5], 9.14 µM (active); with CD38, CD38 (gene 952), 8.45 µM (active). Further, the AC50 in the test with CD40, CD40 (gene 958) is 7.92 µM (active); with CD69, CD69 (gene 969), 13.1 µM (active); in test [6] it was 15.3 µM (active); in [7] it was 12.3 µM (active); in [10], 23.2 µM (active); in [11], 0.77 µM (active). The AC50 in [12] was 26.8 µM (active); in test [13] it was 5.11 µM (active); in test [14], 0.721 µM (active).
As for `CCCCCCCCCC(=O)O`, the outcome in test [1] is “inactive”; in test [2] it was “inactive”; in test [3], “inactive”; in test [4] it was “inactive”; in test [5], “inactive”; in the test with CD38, CD38 (gene 952) it was “inactive”. Besides, the outcome was “inactive” with CD40, CD40 (gene 958); “inactive” in the test with CD69, CD69 (gene 969); “inactive” in test [6]; “inactive” in test [7]; “inactive” in [10]; “inactive” in test [11]. Further, the result in [12] was inactive.
On to `CCCCCCCCCCCC[N+](C)(C)C`, for which the result in [1] was inactive. Moreover, the AC50 in test [2] was 26 µM (active); in test [3], 32.4 µM (active); in test [4], 31.7 µM (active); in [5] it was 25.7 µM (active); with CD38, CD38 (gene 952) it was 17.4 µM (active); with CD69, CD69 (gene 969), 18.1 µM (active). The AC50 in test [6] is 18.4 µM (active); in test [7], 32.2 µM (active); in test [9] it was 20 µM (active); in test [11], 6.09 µM (active); in test [15], 7.58 µM (active).
`CC(C)(C)c1cc(/C=C2\SC(N)=NC2=O)cc(C(C)(C)C)c1O`: the AC50 in test [1] is 0.186 µM (active); in test [2], 16 µM (active); in test [3] it was 25.1 µM (active); in test [4], 11.7 µM (active); in test [5] it was 15.6 µM (active); with CD38, CD38 (gene 952), 12.2 µM (active). Besides, the AC50 is 17.4 µM (active) with CD40, CD40 (gene 958); 20 µM (active) with CD69, CD69 (gene 969); 12.7 µM (active) in [6]; 7.42 µM (active) in test [7]; 11.1 µM (active) in test [9]; 8.74 µM (active) in test [10]. Moreover, the AC50 is 7.44 µM (active) in test [11] and 26.6 µM (active) in test [12].

The values are drawn from PubChem BioAssay (EPA / NIEHS).
